# Screening data as filed in PubChem.
# DT40 TDP1 CPT: qHTS for Inhibitors of human tyrosyl-DNA phosphodiesterase 1 (TDP1): qHTS in cells in presence of CPT. chicken DT40 Tdp1-/-;hTDP1 cells + 20 nM CPT, ATP luminescence, 48 h. Potency, µM (highest dose often 46.2 µM), for inactives: top-dose activity change, negative = growth inhibition, hits mostly inhibitors. 420,000 tested, 12% active. AID 686979, 2013; further: potency means the concentration at half of the fitted maximal effect; on the % scale 0 is the no-effect control and ±100 the full control effect; nearly all actives have a fitted effect of over 55% in size
#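 Chicken DT40 Tdp1-/- cells stably complemented with human TDP1 were seeded at 400 cells/well in medium containing 20 nM camptothecin, exposed to pin-transferred compounds, and grown at 37 °C for at least 48 hr. Viability was read as ATP luminescence.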
# TDP1 block: qHTS Assay for Inhibitors of Tyrosyl-DNA Phosphodiesterase (TDP1) | Tyrosyl-DNA phosphodiesterase 1 (Homo sapiens), Q9NUW8 | recombinant TDP1, AlphaScreen DNA substrate cleavage | Potency, µM (series often up to 130 µM), for the others: top-dose activity change, negative = inhibition, actives largely listed as inhibitors | 350,000 tested, 0.28% active; further: potency means the concentration at half of the fitted maximal effect; on the % scale 0 is the no-effect control and ±100 the full control effect; nearly all actives have a fitted effect of over 40% in size
# Target sequence (Q9NUW8 whole entry, looked up): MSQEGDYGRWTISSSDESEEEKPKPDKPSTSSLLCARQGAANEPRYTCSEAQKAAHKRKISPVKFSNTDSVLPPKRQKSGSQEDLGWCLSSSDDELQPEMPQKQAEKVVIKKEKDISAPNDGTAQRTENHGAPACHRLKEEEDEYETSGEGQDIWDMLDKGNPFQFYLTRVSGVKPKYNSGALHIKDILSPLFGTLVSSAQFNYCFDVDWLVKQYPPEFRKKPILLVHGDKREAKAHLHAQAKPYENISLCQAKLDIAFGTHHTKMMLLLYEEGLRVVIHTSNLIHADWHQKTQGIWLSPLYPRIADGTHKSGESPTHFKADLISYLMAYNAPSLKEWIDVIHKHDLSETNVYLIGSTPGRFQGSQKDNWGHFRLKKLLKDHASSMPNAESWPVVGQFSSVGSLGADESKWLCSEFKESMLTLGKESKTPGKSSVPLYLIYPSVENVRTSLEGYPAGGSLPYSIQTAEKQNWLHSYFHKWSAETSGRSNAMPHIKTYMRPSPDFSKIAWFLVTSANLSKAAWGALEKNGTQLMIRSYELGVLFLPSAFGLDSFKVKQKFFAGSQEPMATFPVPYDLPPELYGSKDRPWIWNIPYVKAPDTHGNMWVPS
#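 Tdp1 1 nM final; 15 min RT w/ cpd; substrate 15 nM, 5 min; beads 10 ug/ml, 10 min; AlphaScreen read. Neg ctrl: no enzyme.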
# IL1B secr inh: qHTS for Inhibitors of Inflammasome Signaling: IL-1-beta AlphaLISA Primary Screen; THP-1 LPS/ATP IL-1B secretion, AlphaLISA, 16 h; stronger effect = lower value; activity change, % at 57.5 µM; 360,000 tested, 4.7% active; in the data active means activity change below about -50%; inconclusive means mostly about -30% to -49%; further: on the % scale 0 is the no-effect control and ±100 the full control effect
#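 Secreted IL-1B measured by AlphaLISA bead assay after 16 h compound exposure of THP-1 cells; compounds (final up to 57.5 uM) added 1 h before LPS (250 ng/mL) and ATP (1.25 mM) stimulation; lower signal means less secretion.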
# TGFb SMAD3 inh: qHTS for Inhibitors of TGF-b | HepG2 CAGA-GFP TGF-b/SMAD3 reporter, GFP fluorescence, 18 h; TGF-beta stimulated, 500 pg/mL final | AID 588855, 2011 | Potency, µM (doses to about 46.1 µM), for the others: at the highest dose activity, negative = inhibition, hits mostly inhibitors | 410,000 tested, 1.2% active; further: potency means the concentration at half of the fitted maximal effect; on the % scale 0 is the no-effect control and ±100 the full control effect; nearly all actives have a fitted effect of over 65% in size
#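 HEPG2 CAGA-GFP cells (1000/well, DMEM with 1% FBS) were pre-incubated 2 h at 37 degrees C, given compound by pin tool, then stimulated with TGF-beta at 500 pg/mL final for 18 h before per-cell GFP fluorescence imaging.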
# HepG2 tox: qHTS for Inhibitors of TGF-b: Cytotox Counterscreen; HepG2 CAGA-GFP viability, ATP luminescence, 18 h; 410,000 tested, 0.76% active; Potency, µM (series often up to 46.1 µM), without a hit: at the top dose activity change, negative = cytotoxicity, actives largely listed as cytotoxic; further: potency means the concentration at half of the fitted maximal effect
#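 HepG2 CAGA-GFP cells (1000/well, DMEM with 1% FBS) received compound, then TGF-beta at 500 pg/mL final, and were incubated 18 hours at 37 degrees C. Viability was read by CellTiter-Glo luminescence. Media-only wells were set as complete cell-killing and DMSO as no toxicity.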
# TDP1 cell noCPT: qHTS for Inhibitors of human tyrosyl-DNA phosphodiesterase 1 (TDP1): qHTS in cells in absence of CPT. 420,000 tested, 15% active. Potency, µM (highest dose often 46.2 µM), for inactives: top-dose activity change, negative = growth inhibition, actives largely listed as inhibitors. DT40 Tdp1-/- hTDP1 cells, no CPT, ATP luminescence, 48 h; further: potency means the concentration at half of the fitted maximal effect; on the % scale 0 is the no-effect control and ±100 the full control effect; nearly all actives have a fitted effect of over 55% in size
#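 Growth kinetics read by CellTiter-Glo luminescence after ≥48 hr at 37 °C. Cells: DT40 Tdp1-/- stably carrying human TDP1, 400 per well, compound exposure in the absence of CPT (DMSO vehicle).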
# The depositor's hits bear a star; i = inactive; ? = inconclusive; / = no result given; [ ] = remark or other dose. This is a sample that favours compounds with a hit; in the whole collection about 19% have one here. Unless noted, the call rests on the fitted dose curve; in most records, active means well fitted curve in the direction sought with a large enough effect; inconclusive means small, poorly fitted or top-dose-only effect, or another doubt; inactive means no such curve, though single readings can be large; an effect the other way counts as inactive or inconclusive.
SMILES,DT40 TDP1 CPT,TDP1 block,IL1B secr inh,TGFb SMAD3 inh,HepG2 tox,TDP1 cell noCPT
CCC[N+]12CCC(CC1)C(=C(c1ccccc1)c1ccccc1)C2,15µM*,5%,i,6%,6%,21µM*
COc1ccccc1N1C(=O)NC(=O)/C(=C\c2cnn(-c3ccccc3)c2)C1=O,?,-5%,-90*,?,-24%,?
C=CC(=O)OC,/,6%,/,/,/,/
COC(=O)C12CCc3cc(OC)ccc3C1=CC(=O)C2 (stereo not drawn),11%,/,-1,-2%,-3%,?
CCOc1ccc(N=Cc2c(O)n(-c3ccc(C)c(C)c3)c(=O)[nH]c2=O)cc1,-8%,/,18,0%,5.6µM*,-35%
Cc1ccc(CN2C3CCCC2CC(NC(=O)Nc2cccc(F)c2)C3)cc1 (stereo not drawn),?,6%,-70*,0%,-52%,15µM*
O=c1[nH]c(O)c(N=Nc2ccc([N+](=O)[O-])cc2)c(=O)[nH]1,?,12%,2,-3%,16%,-21%
CCN(CC)c1ccc(N=Cc2c(O)n(-c3ccccc3C)c(=O)[nH]c2=O)cc1,23µM*,9%,-7,18%,-17%,?
Brc1ccc2c(c1)C(OC1CN3CCC1CC3)c1ccccc1CS2 (stereo not drawn),13µM*,1%,-80*,?,-124%,5.2µM*
COC(=O)C1=C(c2ccc(Cl)c(C(F)(F)F)c2)C[C@@H]2CC[C@H]1N2C(=O)NCCOc1ccccc1Cl,?,2%,-82*,?,-26%,?
CC[C@]1(C2=NCCN2)Cc2ccccc2O1,5%,2%,/,/,/,-20%
CC12CCC3C(CCC4=C(O)C(=O)CCC43C)C1CCC2=O (stereo not drawn),/,16%[56.1 µM],/,/,/,/
COc1ccc(/C=C2/C(=O)N(Cc3ccco3)C(=O)N(C(C)C)C2=O)cc1,-2%,-13%,10,23%,-2%,-6%
c1ccc(-c2ccc(C(c3ccccc3)n3ccnc3)cc2)cc1 (stereo not drawn),10µM*,11%,-22,-11%,-17%,23µM*
Cc1cc(-n2c(/C=C/c3ccc(Br)s3)nc3ccccc3c2=O)ccc1Br,15µM*,10%,/,-30%,-35%,?
Cc1cc(C)c(Cn2c(C(=O)O)c(C=O)c3ccccc32)c(C)c1,7%,0%,40,5%,-3%,6%
Cc1cccc(NP(=O)(Oc2ccccc2F)Oc2ccccc2F)c1,?,1%,-99*,13µM*,-60%,?
COC(=O)C1=C(c2ccc(OCc3ccccc3)cc2)C[C@@H]2CC[C@H]1N2C(=O)NCc1ccc2[nH]ccc2c1,?,/,-4,0%,-6%,?
Cc1o[nH]c(=O)c1C[C@H](N)C(=O)O,6%,-4%,/,/,/,0%
C/C1=C\[C@@H](C)C/C=C/[C@H]2[C@@H]3O[C@]3(C)[C@@H](C)[C@H]3[C@H](Cc4c[nH]c5ccccc45)NC(=O)[C@]32C(=O)/C=C/C(=O)[C@@H]1O,0.15µM*,-6%,-105*,2.8µM*,-98%,0.15µM*
O[C@@H]1CCCC[C@@H]1N1CCC(c2ccccc2)CC1,-3%,1%,/,/,/,8%
NC(CCc1ccccc1)c1csc(NC(=O)Nc2ccccc2Oc2ccccc2)n1 (stereo not drawn),6.5µM*,/,-79*,?,10µM*,6.5µM*
Cn1c(CCCC(=O)O)nc2cc(N(CCCl)CCCl)ccc21,?,/,/,/,/,19µM*
CCC1COC(Cn2cncn2)(c2ccc(Cl)cc2Cl)O1 (stereo not drawn),/,4%,/,/,/,/
Cc1ccc(Cn2cccc(C(=O)Nc3cc([N+](=O)[O-])ccc3C)c2=O)cc1,-16%,3%,/,-35%,-6%,?
SMILES,DT40 TDP1 CPT,TDP1 block,IL1B secr inh,TGFb SMAD3 inh,HepG2 tox,TDP1 cell noCPT
CNC(=O)Oc1cccc2c1OC(C)(C)C2,2%,6%,/,/,/,-20%
C[C@H](CO)N1C[C@H](C)[C@H](CN(C)C(=O)Nc2cccc3ccccc23)Oc2c(NC(=O)c3ccc(-c4nccs4)cc3)cccc2C1=O,?,1%,-7,?,1%,?
COc1ccc(CC(C)NCCC(c2ccccc2)c2ccccc2)cc1 (stereo not drawn),13µM*,6%,-71*,?,-105%,16µM*
C#C[C@]1(O)CCC2C3C(=O)C=C4C=CCC[C@]4(C)C3CC[C@@]21C (stereo partly drawn),-23%,/,-9,-6%,-37%,?
CN1CCN(c2ccc([N+](=O)[O-])c(N3CCCCC3)c2)CC1,-7%,6%,6,0%,-28%,-27%
COC1C(C)OC(OC2CC(C)(O)Cc3cc4c(c(O)c32)C(=O)c2c(O)cc3c(c2C4=O)OC2OC3(C)C(O)C(N(C)C)C2O)C(OC)C1(C)OC (stereo not drawn),0.082µM*,/,-99*,2µM*,30%,0.12µM*
C[C@H]1CN([C@@H](C)CO)C(=O)c2cc(NC(=O)Nc3cccc4ccccc34)ccc2O[C@@H]1CN(C)Cc1ccc(-c2ccccc2)cc1,23µM*,4%,1,-15%,-35%,16µM*
CC(C)(C)OC(=O)NCc1ccc(CNC(=O)c2nc[nH]c2C(=O)NCc2ccc(CNC(=O)OC(C)(C)C)cc2)cc1,15µM*,0%,6,-28%,-3%,21µM*
CCOC(=O)c1c(NC(=O)c2c(N)n(CCCOC)c3nc4ccccc4nc23)sc2c1CCCC2,-4%,2%,1,?,-2%,?
CC(C)(O)C1O[C@H]2CC[C@@]3(C)[C@@](O)(CC[C@H]4Cc5c([nH]c6ccccc56)[C@@]43C)C2=CC1=O (stereo partly drawn),21µM*,17%,/,/,/,24µM*
O=C(CCl)Nc1sccc1C(=O)c1ccccc1,15µM*,/,-103*,?,-166%,?
C=CCN=C=S,-6%,8%,/,/,/,-9%
CC(=O)OC1C(=O)OCC23CCC4(C)OC4C2OC2CC(OC(=O)C=CC=CC(=O)OCCC1C)C3(C)C21CO1 (stereo not drawn),0.15µM*,/,-101*,-63%,-26%,0.021µM*
NCCc1c[nH]c2ccccc12,?,9%[56.1 µM],-13,4%,-16%,-28%
CC/C=C\C/C=C\C/C=C\C/C=C\C/C=C\CCCC(N)=O,/,2%,/,/,/,/
CC(C(=O)OC1CC2CCC(C1)N2C)c1ccc(Br)cc1 (stereo not drawn),21µM*,7%,/,/,/,16µM*
